# Source: publication PMC5700166
# Target: T1, GST-Aq-NF-kB (Amphimedon queenslandica, UniProt A9Y5G7 2-389)
# T1 sequence: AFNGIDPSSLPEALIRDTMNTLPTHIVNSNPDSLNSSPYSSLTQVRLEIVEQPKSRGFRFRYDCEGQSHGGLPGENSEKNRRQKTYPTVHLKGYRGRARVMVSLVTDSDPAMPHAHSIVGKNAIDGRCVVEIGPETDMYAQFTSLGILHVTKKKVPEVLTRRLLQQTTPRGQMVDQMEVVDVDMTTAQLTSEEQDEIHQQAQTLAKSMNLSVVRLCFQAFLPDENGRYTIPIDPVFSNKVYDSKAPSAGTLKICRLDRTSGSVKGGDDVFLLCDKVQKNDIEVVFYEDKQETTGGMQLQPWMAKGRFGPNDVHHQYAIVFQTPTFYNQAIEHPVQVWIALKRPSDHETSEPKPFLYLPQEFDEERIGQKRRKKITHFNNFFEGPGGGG
# Test: protein-binding microarray (PBM); PBM: ~300 nM protein, 6 mM HEPES pH 7.8, 80 mM KCl, 0.5 mM EDTA, 0.5 mM EGTA, 6% glycerol, 35 ng/ul poly-dIdC, 1% milk, 1 h, room temperature; Ap Aiptasia and Nv Nematostella (sea anemones) / Co Capsaspora / Aq Amphimedon (sponge) / Dm Drosophila / Hu human; RHD is the Rel homology domain; high values mean tight binding
# Conditions: dsDNA, one strand shown
row,Sequence,binding signal
1,CCGATTAACATCAGAGAAATTCCTGATGTTAATCGGGTCTTGATTCGCTTGACGCTGCTG,1.65 z-score
2,CCGATTAACATCAGGAACTGCCCTGATGTTAATCGGGTCTTGATTCGCTTGACGCTGCTG,2.36 z-score
3,CCGATTAACATCAAATTTCCGGATGATGTTAATCGGGTCTTGATTCGCTTGACGCTGCTG,1.25 z-score
4,CCGATTAACATCAAGGAATGTCCTGATGTTAATCGGGTCTTGATTCGCTTGACGCTGCTG,1.74 z-score
5,CCGATTAACATCAGGGCAGTCCATGATGTTAATCGGGTCTTGATTCGCTTGACGCTGCTG,1.1 z-score
6,CCGATTAACATCAAGGAAAAGCCTGATGTTAATCGGGTCTTGATTCGCTTGACGCTGCTG,1.11 z-score
7,CCGATTAACATCAAAAATATTCCTGATGTTAATCGGGTCTTGATTCGCTTGACGCTGCTG,1 z-score
8,CCGATTAACATCACGGAAAATTCTGATGTTAATCGGGTCTTGATTCGCTTGACGCTGCTG,1.15 z-score
9,CCGATTAACATCAGGATATGCCCTGATGTTAATCGGGTCTTGATTCGCTTGACGCTGCTG,1.7 z-score
10,CCGATTAACATCACGGCAATTCCTGATGTTAATCGGGTCTTGATTCGCTTGACGCTGCTG,1.38 z-score
11,CCGATTAACATCAAGAAATTCCTTGATGTTAATCGGGTCTTGATTCGCTTGACGCTGCTG,1.02 z-score
12,CCGATTAACATCACGGAGAATCCTGATGTTAATCGGGTCTTGATTCGCTTGACGCTGCTG,1.18 z-score
13,CCGATTAACATCAGGCATTTCCATGATGTTAATCGGGTCTTGATTCGCTTGACGCTGCTG,1.13 z-score
14,CCGATTAACATCAAGGCATTTCCTGATGTTAATCGGGTCTTGATTCGCTTGACGCTGCTG,1.06 z-score
15,CCGATTAACATCACGGGTTGCCCTGATGTTAATCGGGTCTTGATTCGCTTGACGCTGCTG,1.04 z-score
16,CCGATTAACATCACGGCAAGTCCTGATGTTAATCGGGTCTTGATTCGCTTGACGCTGCTG,1.46 z-score
17,CCGATTAACATCAGGAATTGCCATGATGTTAATCGGGTCTTGATTCGCTTGACGCTGCTG,1.02 z-score
18,CCGATTAACATCAGAAACTTTCCTGATGTTAATCGGGTCTTGATTCGCTTGACGCTGCTG,2.07 z-score
19,CCGATTAACATCACGGTCTTTCCTGATGTTAATCGGGTCTTGATTCGCTTGACGCTGCTG,2.62 z-score
20,CCGATTAACATCAAACCCTACTGTGATGTTAATCGGGTCTTGATTCGCTTGACGCTGCTG,1.19 z-score
21,CCGATTAACATCAAGGATTGCCCTGATGTTAATCGGGTCTTGATTCGCTTGACGCTGCTG,1.51 z-score
22,CCGATTAACATCAAGGAATCTCCTGATGTTAATCGGGTCTTGATTCGCTTGACGCTGCTG,1.78 z-score
23,CCGATTAACATCAAAATTTCCGTTGATGTTAATCGGGTCTTGATTCGCTTGACGCTGCTG,1.64 z-score
24,CCGATTAACATCACTAAAATTCCTGATGTTAATCGGGTCTTGATTCGCTTGACGCTGCTG,1.03 z-score
25,CCGATTAACATCAGGAAATTCTATGATGTTAATCGGGTCTTGATTCGCTTGACGCTGCTG,1.08 z-score
26,CCGATTAACATCAGGAATGTCCATGATGTTAATCGGGTCTTGATTCGCTTGACGCTGCTG,1.06 z-score
